# Laboratory results taken from PubChem BioAssay AID1159580 (chemical genetic matrix, 2015).
# Where “and” joins values, the source holds several entries; their conditions need not be identical. Identical values can stand only once. Among all 5,500 compounds or so, about 2,000 (36%) were called active. About 18% were inconclusive and are not listed. The list shows a part of the results. Values without a mark were called inactive. Rule as the data show it: active = normalized growth mostly below about 0.91 (no sharp cut-off); inconclusive = no clear call, values can overlap the other calls; inactive = mostly above about 0.92.
# Assay: chemical genetic growth profiling, strain panel (AID 1159580);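 also: tested at 20 µM; growth read once vehicle control cultures reached saturation at 30 °C; 1 = growth at the plate median or of vehicle wells; lower values mean less growth of the strain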
# Details: S. cerevisiae deletion strains, growth OD
# [1] = locus YAL040C, strain CLN3, active compounds read low
# [2] = locus YCL061C, strain MRC1 (second series), active compounds read low
# [3] = locus YDR150W, strain NUM1, active compounds read low
# [4] = locus YDR363W, strain ESC2, active compounds read low
# [5] = locus YER002W, strain NOP16, active compounds read low
# [6] = locus YGR078C, strain PAC10, active compounds read low
# [7] = locus YMR307W, strain GAS1, active compounds read low
# [8] = locus YNL175C, strain NOP13, active compounds read low
# [9] = locus YNL197C, strain WHI3, active compounds read low
# [10] = locus YNL224C, strain SQS1, active compounds read low
# [11] = locus YNL322C, strain KRE1, active compounds read low
# [12] = locus YOR083W, strain WHI5 (second series), active compounds read low
# [13] = locus YAL013W, strain DEP1, active compounds read low
# [14] = locus YBR229C, strain ROT2, active compounds read low
# [15] = locus YDL101C, strain DUN1, active compounds read low
# [16] = locus YDL134C, strain PPH21, active compounds read low
# [17] = locus YEL061C, strain CIN8, active compounds read low
# [18] = locus YHR030C, strain SLT2, active compounds read low
# [19] = locus YJR043C, strain POL32, active compounds read low
# [20] = locus YJR075W, strain HOC1, active compounds read low
# [21] = locus YKL190W, strain CNB1, active compounds read low
# [22] = locus YLR039C, strain RIC1, active compounds read low
# [23] = locus YLR262C, strain YPT6, active compounds read low
# [24] = locus YMR263W, strain SAP30, active compounds read low
# [25] = locus YNL153C, strain GIM3, active compounds read low
compound,measurement,setting,value
CCC1(O)CC2CN(CCc3c([nH]c4ccccc34)[C@@](C(=O)OC)(c3cc4c(cc3OC)N(C=O)C3[C@]45CCN4CC=C[C@@](CC)([C@@H](OC(C)=O)[C@]3(O)C(=O)OC)[C@H]45)C2)C1 (some centres not stated),normalized growth,[1],0.979
same,normalized growth,[2],0.991
same,normalized growth,[3],0.999
same,normalized growth,[4],0.986
same,normalized growth,[5],1
same,normalized growth,[6],0.999
same,normalized growth,"locus YGR229C, strain SMI1, active compounds read low",0.983
same,normalized growth,[7],0.99
same,normalized growth,[8],1.01
same,normalized growth,[9],0.983
same,normalized growth,[10],1
same,normalized growth,[11],0.957
same,normalized growth,[12],0.99
NC(CSCSCC(N)C(=O)O)C(=O)O (configuration not stated),normalized growth,[13],1.01
same,normalized growth,"locus YBR021W, strain FUR4, active compounds read low",1.01
same,normalized growth,[14],0.998
same,normalized growth,"locus YCL029C, strain bik1, active compounds read low",0.989
same,normalized growth,"locus YDL035C, strain GPR1, active compounds read low",1.02
same,normalized growth,"locus YDL074C, strain BRE1, active compounds read low",1.05
same,normalized growth,[15],1
same,normalized growth,[16],0.988
same,normalized growth,"locus YDL185W, strain tfp1, active compounds read low",1.01
same,normalized growth,"locus YDL192W, strain arf1, active compounds read low",0.977
same,normalized growth,"locus YDR101C, strain arx1, active compounds read low",0.999
same,normalized growth,"locus YDR162C, strain NBP2, active compounds read low",1.02
same,normalized growth,"locus YDR318W, strain mcm21, active compounds read low",0.981
same,normalized growth,"locus YDR388W, active compounds read low",0.986
same,normalized growth,"locus YDR502C, strain sam2, active compounds read low",1
same,normalized growth,[17],1.02
same,normalized growth,"locus YER110C, active compounds read low",0.987
same,normalized growth,"locus YER155C, strain BEM2, active compounds read low",1.01
same,normalized growth,"locus YER167W, strain BCK2, active compounds read low",1
same,normalized growth,"locus YGL078C, strain dbp3, active compounds read low",1.01
same,normalized growth,"locus YGL086W, strain mad1, active compounds read low",1
same,normalized growth,"locus YGL248W, strain PDE1, active compounds read low",0.997
same,normalized growth,"locus YGR135W, strain pre9, active compounds read low",0.99
same,normalized growth,"locus YGR252W, strain gcn5, active compounds read low",1.11
same,normalized growth,[18],1.01 and 1.04
same,normalized growth,"locus YHR079C, strain IRE1 (second series), active compounds read low",0.987
same,normalized growth,"locus YHR079C, strain IRE1, active compounds read low",1.04
same,normalized growth,"locus YHR094C, strain hxt1, active compounds read low",0.985
same,normalized growth,"locus YHR129C, strain ARP1, active compounds read low",0.995
same,normalized growth,"locus YHR200W, strain rpn10, active compounds read low",0.997
same,normalized growth,"locus YIL066C, strain RNR3, active compounds read low",1.01
same,normalized growth,"locus YIL073C, strain SPO22, active compounds read low",1.06
same,normalized growth,"locus YIL125W, strain kgd1, active compounds read low",1.01
same,normalized growth,"locus YIR030C, strain dcg1, active compounds read low",0.999
same,normalized growth,"locus YJL095W, strain BCK1, active compounds read low",1.01 and 1.02
same,normalized growth,"locus YJL134W, strain LCB3, active compounds read low",1.01
same,normalized growth,"locus YJL168C, strain set2, active compounds read low",0.982
same,normalized growth,"locus YJL187C, strain SWE1 (second series), active compounds read low",1.01
same,normalized growth,[19],1.01
same,normalized growth,"locus YJR066W, strain TOR1, active compounds read low",0.979
same,normalized growth,[20],1.01
same,normalized growth,"locus YKL009W, strain mrt4, active compounds read low",1.01
same,normalized growth,"locus YKL068W, active compounds read low",1
same,normalized growth,"locus YKL085W, strain MDH1 (second series), active compounds read low",0.998
same,normalized growth,"locus YKL085W, strain MDH1, active compounds read low",0.998
same,normalized growth,[21],1.01
same,normalized growth,"locus YKR001C, strain vps1, active compounds read low",1.02
same,normalized growth,[22],1.1
same,normalized growth,"locus YLR058C, strain SHM2, active compounds read low",1
same,normalized growth,"locus YLR102C, strain apc9, active compounds read low",0.979
same,normalized growth,"locus YLR113W, strain HOG1, active compounds read low",1.04
same,normalized growth,[23],1.12
same,normalized growth,"locus YLR268W, strain sec22, active compounds read low",1.02
same,normalized growth,"locus YLR330W, strain CHS5, active compounds read low",1.01
same,normalized growth,"locus YLR342W, strain FKS1 (second series), active compounds read low",1.02
same,normalized growth,"locus YLR371W, strain rom2, active compounds read low",0.977
same,normalized growth,"locus YLR418C, strain cdc73, active compounds read low",1.01
same,normalized growth,"locus YML016C, strain PPZ1, active compounds read low",1
same,normalized growth,"locus YML032C, strain rad52, active compounds read low",0.992
same,normalized growth,"locus YML124C, strain tub3, active compounds read low",0.99
same,normalized growth,"locus YMR078C, strain ctf18, active compounds read low",0.988
same,normalized growth,"locus YMR223W, strain ubp8, active compounds read low",0.994
same,normalized growth,[24],1.01
same,normalized growth,[7],1.02
same,normalized growth,"locus YNL067W, strain RPL9B, active compounds read low",1
same,normalized growth,[25],1
same,normalized growth,"locus YNL183C, strain NPR1, active compounds read low",0.983
same,normalized growth,"locus YNL233W, strain BNI4, active compounds read low",1.02
same,normalized growth,"locus YNL250W, strain rad50, active compounds read low",1.02
same,normalized growth,"locus YNL271C, strain bni1, active compounds read low",1.01
same,normalized growth,"locus YNL298W, strain CLA4, active compounds read low",1
same,normalized growth,"locus YNL307C, strain MCK1, active compounds read low",0.987
same,normalized growth,"locus YNR052C, strain pop2, active compounds read low",0.999
same,normalized growth,"locus YOL012C, strain htz1",0.928
same,normalized growth,"locus YOL147C, strain pex11, active compounds read low",0.991
same,normalized growth,"locus YOR061W, strain CKA2, active compounds read low",1.01
same,normalized growth,"locus YOR069W, strain VPS5, active compounds read low",1.01
same,normalized growth,"locus YOR136W, strain idh2, active compounds read low",0.996
same,normalized growth,"locus YOR144C, strain elg1, active compounds read low",0.984
same,normalized growth,"locus YOR184W, strain ser1, active compounds read low",0.995
same,normalized growth,"locus YOR231W, strain MKK1, active compounds read low",1.04
same,normalized growth,"locus YOR316C, strain cot1, active compounds read low",0.98
same,normalized growth,"locus YPL256C, strain CLN2, active compounds read low",1.02
same,normalized growth,"locus YPR119W, strain clb2, active compounds read low",0.987
same,normalized growth,"locus YPR141C, strain kar3, active compounds read low",0.997
same,normalized growth,"locus YPR163C, strain tif3, active compounds read low",0.999
same,normalized growth,"locus YPR167C, strain met16, active compounds read low",0.988
same,normalized growth,"strain wtn01, active compounds read low",1.04
FC(F)(F)c1cc(CO[C@H]2CCCN[C@H]2c2ccccc2)cc(C(F)(F)F)c1,normalized growth,[13],0.988
same,normalized growth,[1],0.998
same,normalized growth,[2],0.975
same,normalized growth,[4],0.96
same,normalized growth,[5],1.04
same,normalized growth,[24],0.999
same,normalized growth,[7],0.964
same,normalized growth,"locus YNL128W, strain TEP1, active compounds read low",1.05
same,normalized growth,[25],0.823
same,normalized growth,[8],1.04
same,normalized growth,[9],1.07
same,normalized growth,[10],1.03
same,normalized growth,[12],0.913
Cn1c2c(c3c1CCCC3)CCCC2,normalized growth,[13],0.995
same,normalized growth,[14],1.03
same,normalized growth,"locus YCL061C, strain MRC1, active compounds read low",1.01
same,normalized growth,[15],0.974
same,normalized growth,[16],1.02
same,normalized growth,[3],1.02
same,normalized growth,[17],0.988
same,normalized growth,[6],1.01
same,normalized growth,[18],1.01
same,normalized growth,"locus YHR087W, strain rtc3, active compounds read low",0.992
same,normalized growth,[19],1.02
same,normalized growth,[20],1.02
same,normalized growth,[21],1.02
same,normalized growth,[22],0.925
same,normalized growth,"locus YLR058C, strain SHM2 (second series), active compounds read low",1.02
same,normalized growth,"locus YLR085C, strain ARP6, active compounds read low",1
same,normalized growth,[23],0.974
same,normalized growth,"locus YML094W, strain GIM5, active compounds read low",0.972
same,normalized growth,"locus YMR219W, strain ESC1, active compounds read low",1.02
same,normalized growth,[24],1
same,normalized growth,[25],0.873 (active)
same,normalized growth,"locus YNL298W, strain CLA4 (second series), active compounds read low",1.02
same,normalized growth,[11],1.01
same,normalized growth,"locus YNR030W, strain Alg12, active compounds read low",1.03
same,normalized growth,"locus YOL006C, strain TOP1, active compounds read low",1
same,normalized growth,"locus YPL055C, strain LGE1, active compounds read low",1.08
same,normalized growth,"locus YPL241C, strain CIN2, active compounds read low",1.01
same,normalized growth,"locus YPR135W, strain CTF4, active compounds read low",1.06
